For eight compounds, growth results are on record in PubChem BioAssay (NCI).

Holding throughout (experiment): NCI-60 one-dose screen, 48 h (100 = growth as untreated, 0 = no growth, -100 = all killed)
Holding throughout (settings): 10 µM unless noted

In assay [1] the test system is HCT-15 colon.
Assay [2] deals with HT29 colon.
Assay [3] relates to SNB-75 CNS.
Assay [4] relates to SNB-19 CNS.
Assay [5] concerns U251 CNS.
For assay [6], the system named is PC-3 prostate.
Assay [7] has as its system SK-MEL-5 melanoma.
Assay [8] deals with UACC-62 melanoma.
Assay [9] has as its system LOX IMVI melanoma.
In assay [10] the test system is SK-MEL-28 melanoma.
In assay [11] the test system is SK-MEL-2 melanoma.
Assay [12] has as its system EKVX NSCLC.
Assay [13] deals with SN12C renal.
For assay [14], the system named is UO-31 renal.
Assay [15] has as its system ACHN renal.
Assay [16] has as its system A498 renal.
Assay [17] concerns CCRF-CEM leukemia.
Assay [18] concerns MOLT-4 leukemia.
The test system of assay [19] is CAKI-1 renal.
In assay [20] the test system is TK-10 renal.

Compounds without any hit were thinned out: in the full panel of roughly 83,000, 20% have a hit.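 Cell lines were cultured in 96-well plates, exposed to a single compound concentration, and assessed for percent growth 48 hours later.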 A number with no mark means an inactive call. The source made the active and inactive calls. How the source made its calls: active means growth percent below 10; inactive means the rest.

For `Cc1n(Cc2ccc3ccccc3c2)c2ccccc2[n+]1Cc1ccc2ccccc2c1`, the growth in [1] is 15.7%; in assay [2], -53.3% (active); in assay [3], -46.2% (active); in assay [4] it was -91.7% (active); in assay [5] it was -87.6% (active); in assay [6], -68.1% (active). Also, the growth in assay [7] was -97.6% (active); in assay [8], -57.9% (active); in assay [9] it was -89% (active); in assay [10] it was -58% (active); in assay [11] it was -74.6% (active); in [12], 9.57% (active). The growth in assay [13] was -44.2% (active); in [14], 30.7%; in assay [15], 25.3%; in assay [16], -11.5% (active); in assay [17], -45.1% (active); in assay [18], -54.7% (active).
With `CN[C@@H]1C(OC2[C@H](O[C@H]3[C@H](O)[C@@H](O)[C@H](N=C(N)N)[C@@H](O)[C@@H]3N=C(N)N)OC(C)[C@]2(O)CO)OC(CO)C(O)C1O` (some centres not stated), the growth in assay [1] is 112%; in assay [2], 98.5%; in assay [3], 103%; in assay [4], 113%; in [5] it was 103%; in assay [6] it was 108%. The growth in [7] was 105%; in [8], 114%; in assay [9] it was 104%; in assay [10] it was 104%; in assay [11], 112%; in assay [12], 113%. The growth is 108% in assay [13]; 102% in assay [14]; 114% in assay [15]; 107% in assay [19]; 109% in assay [16]; 101% in assay [17]. In assay [18], the growth is 92.7%.
In the case of `CCOC(=O)/C=C1/SC(=Nc2ccc(C#N)cc2)N(Cc2ccco2)C1=O`, the growth is -4.1% (active) in assay [1]; 35% in assay [2]; 83.3% in assay [3]; 67.1% in assay [4]; 59.8% in assay [5]; 20.2% in [6]. The growth in assay [7] was 62.5%; in assay [8] it was 35.5%; in assay [9], -73.2% (active); in [10], 38.5%; in [11] it was 78.5%; in [12], 74%. In addition, the growth is 52.5% in assay [13]; 31.6% in [14]; -78.6% (active) in assay [15]; 87% in assay [16]; 0.581% (active) in assay [17]; -6.94% (active) in [18].
In the case of `Cc1ccc(/C=C(/C#N)n2nnc3ncccc32)cc1`, the growth in assay [1] is 2.19% (active); in assay [2], 6.53% (active); in [3], -2.77% (active); in assay [4], 56.7%; in [5], 40.4%; in assay [6] it was 22.3%. Also, the growth in assay [7] is 12.5%; in assay [8] it was 22.1%; in [9], 4.54% (active); in assay [10] it was 28.3%; in assay [11], 17.1%; in assay [12], 24.8%. Besides, the growth in [13] was 8.6% (active); in assay [14], 24.3%; in [15], 0.614% (active); in assay [16], -7.36% (active); in assay [17] it was 9.57% (active); in assay [18], 11.8%.
For the compound `CNCCCn1c2c(c3ccc(F)cc3c1=O)C(=O)c1cc(OC)cnc1-2`, the growth in [1] is -3.12% (active); in assay [2], -20.9% (active); in assay [3], -23.4% (active); in assay [4], 11.9%; in [5], -25.8% (active); in [6], 6.67% (active). The growth in [7] is -97.3% (active); in [8], -33.4% (active); in assay [9] it was -70.7% (active); in [10] it was 9.85% (active); in [11] it was -9.66% (active); in assay [12] it was -13.2% (active). Besides, the growth is 6.91% (active) in assay [13]; -89.3% (active) in assay [14]; -57.2% (active) in assay [15]; -87.6% (active) in assay [16]; 1.24% (active) in assay [17]; -19.8% (active) in [18].
`COc1ccc2c(c1)sc1nc(-c3ccc(Br)cc3)cn12`: the growth in assay [1] was 110%; in [2], 108%; in assay [3], 112%; in assay [4], 115%; in assay [5], 99.5%; in assay [6] it was 101%. Further, the growth in assay [7] was 76.4%; in assay [8], 86.2%; in assay [9], 99.1%; in [10], 112%; in assay [11], 106%; in [12] it was 113%. The growth in assay [13] is 104%; in assay [20], 133%; in assay [15], 110%; in assay [19] it was 96.4%; in assay [16], 84.4%; in [17] it was 109%. The growth in assay [18] was 104%.
Take `CCOC(=O)CCN(c1c(Cl)ssc1=O)C(C)C`: the growth in [1] was 113%; in assay [2], 102%; in assay [3], 97.8%; in assay [4], 109%; in assay [5], 101%; in [6] it was 101%. Besides, the growth in assay [7] is 97.7%; in [8], 97.8%; in assay [9], 94.4%; in assay [10] it was 93.4%; in assay [11], 96.4%; in [12], 107%. The growth in assay [13] is 114%; in [20] it was 129%; in [15], 118%; in assay [19], 124%; in assay [16], 106%; in assay [17], -34.9% (active). The growth in [18] was -14.5% (active).
With `C[C@H](C(=O)N[C@@H](Cc1ccc(-c2ccccc2)cc1)C(=O)NC1CC(C)(C)N(C)C(C)(C)C1)c1ccc(-c2ccccc2)c(F)c1`, the growth in [1] is -81.2% (active); in [2], -76.2% (active); in assay [3] it was -29% (active); in assay [4], -72.6% (active); in assay [5] it was -74.7% (active); in assay [6], -70.5% (active). Besides, the growth was -94.7% (active) in assay [7]; -57.6% (active) in assay [8]; -83.8% (active) in assay [9]; -73% (active) in assay [10]; -70.9% (active) in assay [11]; -47.8% (active) in [12]. For the same compound, the growth in assay [13] was -59.2% (active); in [14], -80.9% (active); in assay [15], -87.8% (active); in [16], -18.2% (active); in assay [17], -45.9% (active); in [18] it was -60.9% (active).
